Data from PubChem BioAssay (Tox21).
A number with no mark means an inactive call. Inconclusive results are not listed. A call without a number means that no potency is given here. Active and inactive are the calls of the source. The call rests on the fitted dose curve.

Target: Acetylcholinesterase (Homo sapiens) (UniProt P22303)
Experiment: Acetylcholinesterase (AChE) small molecule antagonists: fluorescence cell-based qHTS assay (AID 1347398); further: nearly all actives have a fitted effect of over 50% in size
Conditions: SH-SY5Y cells; Potency: AChE activity; outcome: AChE activity; series mostly up to 115 µM
How it was run: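 Cellular AChE inhibition: SH-SY5Y cells treated with test chemical for 30 min at 37 C, then acetylthiocholine hydrolysis followed over 40 min at room temperature via thiocholine-reactive Thiolite Green fluorescence (490/520 nm).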

Sequence of Acetylcholinesterase (Homo sapiens) (P22303 whole entry, looked up): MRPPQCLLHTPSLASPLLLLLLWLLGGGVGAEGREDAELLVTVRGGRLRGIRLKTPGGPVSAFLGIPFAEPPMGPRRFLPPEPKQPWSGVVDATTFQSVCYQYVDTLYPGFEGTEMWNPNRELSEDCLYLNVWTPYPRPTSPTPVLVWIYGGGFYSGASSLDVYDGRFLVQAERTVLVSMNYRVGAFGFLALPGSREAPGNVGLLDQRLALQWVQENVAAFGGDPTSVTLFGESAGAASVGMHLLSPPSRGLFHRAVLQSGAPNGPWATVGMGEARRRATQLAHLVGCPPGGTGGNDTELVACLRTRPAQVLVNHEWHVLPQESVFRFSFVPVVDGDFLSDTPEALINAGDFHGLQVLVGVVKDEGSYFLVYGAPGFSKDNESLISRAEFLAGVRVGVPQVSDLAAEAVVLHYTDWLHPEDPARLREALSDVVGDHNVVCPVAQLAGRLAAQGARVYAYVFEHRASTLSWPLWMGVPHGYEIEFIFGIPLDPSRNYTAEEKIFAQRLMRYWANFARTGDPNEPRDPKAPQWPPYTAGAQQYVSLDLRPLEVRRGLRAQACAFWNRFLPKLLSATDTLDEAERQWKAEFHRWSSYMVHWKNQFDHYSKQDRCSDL

Structure (SMILES) | Potency | activity change, negative = inhibition
O=C(O)Cc1ccc(Cl)cc1Cl | inactive | 
CCC(C(=O)NC(=O)NC(C)=O)c1ccccc1 (stereo not given) | inactive | 
CCCCC(CC)COC(=O)c1ccc(N(C)C)cc1 (stereo not given) | inactive | 
CC[Si](OC(C)=O)(OC(C)=O)OC(C)=O | inactive | 
C[C@H](N)[C@H](O)c1cccc(O)c1 | inactive | 
O=c1[nH]c2ccc(Cl)cc2o1 | inactive | 
Cc1ccccc1CCO | inactive | 
OC[C@@H](O)[C@@H](O)[C@H](O)[C@H](O)CO | inactive | 
CCCCCCCC(OC)OC | inactive | 
COc1ccc(C(=O)N2CCN(CC(=O)N3CCOCC3)CC2)cc1 | inactive | 
CN1Cc2cc(C(=O)N3CCC(C4CCNCC4)CC3)ccc2NC(CC(=O)O)C1=O (stereo not given) | inactive | 
CCc1cccc(C)c1N(C(=O)CS(=O)(=O)O)C(C)COC (stereo not given) | inactive | 
CC(c1cc(C(C)(C)C)cc(C(C)(C)C)c1O)c1cc(C(C)(C)C)cc(C(C)(C)C)c1O | inactive | 
O=C(OCCOCCO)c1ccccc1Nc1cccc(C(F)(F)F)c1 | inactive | 
CC(C(=O)O)c1ccc2c(c1)CC(=O)c1ccccc1S2 (stereo not given) | inactive | 
O=C[C@@H](O)[C@H](O)[C@H](O)CO | inactive | 
C=CC(C)(CCC=C(C)C)OC(C)=O (stereo not given) | inactive | 
O=[N+]([O-])c1ccc(CCO)cc1 | inactive | 
COC(=O)c1sccc1S(N)(=O)=O | inactive | 
CCCCCCOC(=O)C(C)C | inactive | 

Structure (SMILES) | Potency | activity change, negative = inhibition
O=C(Cl)c1ccc(F)c(Cl)c1 | inactive | 
C=Cc1cccc(C)c1 | inactive | 
O=C(O)Cn1c(C(=O)Nc2nc(-c3ccccc3Cl)cs2)cc2ccccc21 | inactive | 
Cc1ccc(C)c([N+](=O)[O-])c1 | inactive | 
C/C(=C(\CCOP(=O)(O)O)SC(=O)c1ccccc1)N(C=O)Cc1cnc(C)nc1N |  | 5.35% [at 10.5 µM]
Cc1ccc2n[nH]nc2c1 | inactive | 
O=c1[nH]cc(F)c(=O)[nH]1 | inactive | 
CC(CCO)CCc1ccccc1 (stereo not given) | inactive | 
CC(C)=CCC1C(=O)N(c2ccccc2)N(c2ccccc2)C1=O | inactive | 
CCCCOCCOCCO | inactive | 
O=S(=O)(Cl)c1c(Cl)cccc1Cl | inactive | 
CSc1ccc(O)cc1C | inactive | 
Nc1nc2ncc(CNc3ccc(C(=O)N[C@@H](CCC(=O)O)C(=O)O)cc3)nc2c(=O)[nH]1 | inactive | 
CC(=O)O[C@H]1C[C@@H]2CC[C@@]1(C)C2(C)C | inactive | 
CCC(=O)c1c(O)cc(O)cc1O | inactive | 
Cc1cccc(O)c1 | inactive | 
O=[N+]([O-])c1ccc(O)c2ncccc12 | inactive | 
Cc1cccc(C)c1NC(=O)CN1CCN(CCCC(c2ccc(F)cc2)c2ccc(F)cc2)CC1 | inactive | 
CC(C)C[C@H](NC(=O)[C@H](Cc1ccccc1)NC(=O)c1cnccn1)B(O)O | inactive | 
CC(C)CC(C)O (stereo not given) | inactive | 

Target: Acetylcholinesterase (Homo sapiens) (UniProt P22303)
Experiment: Acetylcholinesterase (AChE) small molecule antagonists: enzyme-based qHTS assay with human liver microsomes (AID 1347399); further: nearly all actives have a fitted effect of over 60% in size
Conditions: Potency: qHTS inhibition; outcome: qHTS inhibition; series mostly up to 115 µM
How it was run: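 Recombinant human AChE (50 mU/mL in the enzyme mix) and human liver microsomes (0.25 mg/mL final) were preincubated with compound and NADPH (0.25 mg/mL final) for 30 min at 37 C. Acetylthiocholine/DTNB was then added; thiocholine was read colorimetrically after 10 min at room temperature.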

Structure (SMILES) | Potency | activity change, negative = inhibition
O=C(O)Cc1ccc(Cl)cc1Cl | inactive | 
CCC(C(=O)NC(=O)NC(C)=O)c1ccccc1 (stereo not given) | inactive | 
CCCCC(CC)COC(=O)c1ccc(N(C)C)cc1 (stereo not given) | inactive | 
CC[Si](OC(C)=O)(OC(C)=O)OC(C)=O | inactive | 
C[C@H](N)[C@H](O)c1cccc(O)c1 | inactive | 
O=c1[nH]c2ccc(Cl)cc2o1 | inactive | 
Cc1ccccc1CCO | inactive | 
OC[C@@H](O)[C@@H](O)[C@H](O)[C@H](O)CO | inactive | 
CCCCCCCC(OC)OC | inactive | 
COc1ccc(C(=O)N2CCN(CC(=O)N3CCOCC3)CC2)cc1 | inactive | 
CN1Cc2cc(C(=O)N3CCC(C4CCNCC4)CC3)ccc2NC(CC(=O)O)C1=O (stereo not given) | inactive | 
CCc1cccc(C)c1N(C(=O)CS(=O)(=O)O)C(C)COC (stereo not given) | inactive | 
CC(c1cc(C(C)(C)C)cc(C(C)(C)C)c1O)c1cc(C(C)(C)C)cc(C(C)(C)C)c1O | inactive | 
O=C(OCCOCCO)c1ccccc1Nc1cccc(C(F)(F)F)c1 | inactive | 
CC(C(=O)O)c1ccc2c(c1)CC(=O)c1ccccc1S2 (stereo not given) | inactive | 
O=C[C@@H](O)[C@H](O)[C@H](O)CO | inactive | 
C=CC(C)(CCC=C(C)C)OC(C)=O (stereo not given) | inactive | 
O=[N+]([O-])c1ccc(CCO)cc1 | inactive | 
COC(=O)c1sccc1S(N)(=O)=O | inactive | 
CCCCCCOC(=O)C(C)C | inactive | 

Structure (SMILES) | Potency | activity change, negative = inhibition
O=C(Cl)c1ccc(F)c(Cl)c1 | inactive | 
C=Cc1cccc(C)c1 | inactive | 
O=C(O)Cn1c(C(=O)Nc2nc(-c3ccccc3Cl)cs2)cc2ccccc21 | inactive | 
Cc1ccc(C)c([N+](=O)[O-])c1 | inactive | 
C/C(=C(\CCOP(=O)(O)O)SC(=O)c1ccccc1)N(C=O)Cc1cnc(C)nc1N |  | -1.26% [at 10.5 µM]
Cc1ccc2n[nH]nc2c1 | inactive | 
O=c1[nH]cc(F)c(=O)[nH]1 | inactive | 
CC(CCO)CCc1ccccc1 (stereo not given) | inactive | 
CC(C)=CCC1C(=O)N(c2ccccc2)N(c2ccccc2)C1=O | inactive | 
CCCCOCCOCCO | inactive | 
O=S(=O)(Cl)c1c(Cl)cccc1Cl | inactive | 
CSc1ccc(O)cc1C | inactive | 
Nc1nc2ncc(CNc3ccc(C(=O)N[C@@H](CCC(=O)O)C(=O)O)cc3)nc2c(=O)[nH]1 | inactive | 
CC(=O)O[C@H]1C[C@@H]2CC[C@@]1(C)C2(C)C | inactive | 
CCC(=O)c1c(O)cc(O)cc1O | inactive | 
Cc1cccc(O)c1 | inactive | 
O=[N+]([O-])c1ccc(O)c2ncccc12 | inactive | 
Cc1cccc(C)c1NC(=O)CN1CCN(CCCC(c2ccc(F)cc2)c2ccc(F)cc2)CC1 | inactive | 
CC(C)C[C@H](NC(=O)[C@H](Cc1ccccc1)NC(=O)c1cnccn1)B(O)O | inactive | 
CC(C)CC(C)O (stereo not given) | inactive | 
